# Data reported in the supplement of paper PMC6555819.
# What was measured:
# Assay in all cases: PBM binding z-score (relative to random genomic background probes); higher = stronger binding; sequences stand for … in GC…GCGATTGACAGCGTAGAATGAAGG
# [1] = test system: FXR:RXRa (NR concentration 270 nM, RXRa partner concentration 90 nM)
# How it was run: (§1)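 Ligand-free nuclear receptor dimers were applied to custom Agilent 4×180K protein-binding microarrays whose double-stranded probes carried direct-repeat seeds, single-nucleotide variants, half-site ablations and random human genomic background sequences in 34-nt variable regions. Incubation lasted 1 h. Binding z-scores were computed against the random background probes from regression-normalized fluorescence.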
# [2] = test system: LXRa:RXRa (NR concentration 270 nM, RXRa partner concentration 90 nM)
# How it was run: as §1
# [3] = test system: LXRa homodimer (NR concentration 270 nM)
# How it was run: as §1
# [4] = test system: LXRb:RXRa (NR concentration 270 nM, RXRa partner concentration 90 nM)
# How it was run: as §1
# [5] = test system: LXRb homodimer (NR concentration 270 nM)
# How it was run: as §1
# [6] = test system: PPARa:RXRa (NR concentration 270 nM, RXRa partner concentration 90 nM)
# How it was run: as §1
# [7] = test system: PPARg:RXRa (NR concentration 180 nM, RXRa partner concentration 90 nM)
# How it was run: as §1
# [8] = test system: PPARg:RXRa 270nM:90nM, anti-RXR (NR concentration 270 nM, RXRa partner concentration 90 nM)
# How it was run: as §1
# [9] = test system: PPARg:RXRa 30nM:10nM, anti-RXR (NR concentration 30 nM, RXRa partner concentration 10 nM)
# How it was run: as §1
# [10] = test system: PPARg:RXRa 90nM:30nM, anti-RXR (NR concentration 90 nM, RXRa partner concentration 30 nM)
# How it was run: as §1
# [11] = test system: PPARg:RXRa DBDmut IVT, anti-RXR (DBD mutation: RXRa K156A/R161A, NR concentration 270 nM, RXRa partner concentration 90 nM)
# How it was run: as §1
# [12] = test system: PPARg:RXRa IVT, anti-PPARg (NR concentration 270 nM, RXRa partner concentration 90 nM)
# How it was run: as §1
# [13] = test system: PPARg DBDmut:RXRa IVT, anti-PPARg (DBD mutation: PPARg1 K132A/R137A, NR concentration 270 nM, RXRa partner concentration 90 nM)
# How it was run: as §1
# [14] = test system: PPARg DBDmut IVT, anti-PPARg (DBD mutation: PPARg1 K132A/R137A, NR concentration 270 nM)
# How it was run: as §1
# [15] = test system: PPARg homodimer (NR concentration 180 nM)
# How it was run: as §1
# [16] = test system: PXR:RXRa (NR concentration 270 nM, RXRa partner concentration 90 nM)
# How it was run: as §1
# [17] = test system: PXR homodimer (NR concentration 270 nM)
# How it was run: as §1
# [18] = test system: RARa:RXR (NR concentration 270 nM, RXRa partner concentration 90 nM)
# How it was run: as §1
# [19] = test system: RARa homodimer (NR concentration 270 nM)
# How it was run: as §1
# [20] = test system: RARb:RXRa (NR concentration 270 nM, RXRa partner concentration 90 nM)
# How it was run: as §1
Sequence,PBM binding z-score [1],PBM binding z-score [2],PBM binding z-score [3],PBM binding z-score [4],PBM binding z-score [5],PBM binding z-score [6],PBM binding z-score [7],PBM binding z-score [8],PBM binding z-score [9],PBM binding z-score [10],PBM binding z-score [11],PBM binding z-score [12],PBM binding z-score [13],PBM binding z-score [14],PBM binding z-score [15],PBM binding z-score [16],PBM binding z-score [17],PBM binding z-score [18],PBM binding z-score [19],PBM binding z-score [20]
CGTCCAAGGTCAAGGTCCGTGAAAGAGACTCGAA,7.33,5.22,0.155,3.84,0.0848,5.79,5.02,5.3,1.9,3.92,3.62,3.88,0.152,-0.702,2.49,3.69,0.711,4.47,0.5,5.29
ATCGCTAGGTAACAAGTTCAGTGAAAGAGAGGAC,-0.045,0.0443,-0.0365,-0.0294,-0.328,0.506,0.393,0.468,-0.139,0.219,-0.0634,0.674,0.226,0.479,0.192,1.13,1.05,0.46,-0.284,1.38
AGAACGAGGGCAATGAGTGGATAGCACGGGTGGC,0.0707,0.00914,-0.454,-0.474,-0.905,1.12,1.49,0.671,0.264,0.612,3.17,2.32,0.26,-0.542,-0.143,-0.0216,-0.0699,-0.0529,0.296,1.72
CCGACTGGGGCAATGGTTACCATACTCAGTACGA,-0.281,-0.63,-0.543,-0.411,-1.1,0.901,2.88,3.63,1.72,3.63,3.21,3.14,-0.545,-0.357,0.166,-0.648,-0.201,-0.309,-0.393,0.161
TCTTGTAGATTAACAGGAGGTTAAGAAAGATCGA,0.498,1.41,0.483,0.95,-0.0109,1.06,0.145,1.41,2.67,1.89,1.1,0.0101,-0.776,0.403,-0.439,0.578,0.157,1.25,0.212,0.685
GCGACTGGGGCAAAGCAGGTTATCATAAGGTTGG,0.502,0.29,-0.027,0.318,-0.831,1.41,1.29,1.17,-0.476,0.229,4.56,3.61,-0.685,-0.693,-0.345,0.44,-0.841,0.549,-0.943,0.894
CGAACTAGGTCAAGGTCAGTGAATCTCCGCACGC,4.73,3.81,1.23,2.95,0.0681,5.17,8.71,6.93,4.44,7.24,7.95,8.28,1.6,0.259,3.84,3.45,1.03,3.61,1.62,4.86
